Measurements from PubChem BioAssay.
Several values for one entry are separate records, joined by “and”; a condition that tells them apart may be missing. Identical values can stand only once. Activity calls are given as the source filed them.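 Rule for the calls: active = mean z-score across replicates of 1.96 or higher in either the MELAS or the Rieske mutant cell line; inactive = the rest.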

Experiment: MELAS cybrid and Rieske KO viability enhancers – cell-based, MELAS cybrids, Rieske KO mouse fibroblasts, CellTiter-Glo, primary screen (AID 1508586);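 note: test concentration not given here; z relative to plate mean and SD of compound and empty wells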
Settings: MELAS cybrid survival, low glucose, CellTiter-Glo 48 h; stronger effect = higher value

| SMILES | z-score |
| --- | --- |
| CN1CCC(=C2c3ccccc3Sc3ccccc32)CC1 | 0.363 (inactive) |
| Cc1ccsc1/C=C/C1=NCCCN1C | -0.598 (inactive) |
| Cc1ccccc1OCC(O)CO (stereo not drawn) | -0.331 (inactive) |
| O=c1ccc2ccccc2o1 | -0.266 (inactive) |
| CC(=O)OC/C=C(C)/C=C/C=C(C)/C=C/C1=C(C)CCCC1(C)C | -0.677 (inactive) |
| CCn1cc(C(=O)O)c(=O)c2cnc(N3CCCC3)nc21 | -0.0207 (inactive) |
| Cc1c(NC(C)C)c(=O)n(-c2ccccc2)n1C | -0.485 (inactive) |
| NS(=O)(=O)c1cc2c(cc1Cl)NC(CSCc1ccccc1)=NS2(=O)=O | 0.425 (inactive) |
| Cc1ccc(C(=O)c2ccc(CC(=O)O)n2C)cc1 | 0.498 (inactive) and 0.311 (inactive) |
| CCOc1ccc(NC(C)=O)cc1 | -0.475 (inactive) and -0.0201 (inactive) |
| OC(CCN1CCCCC1)(c1ccccc1)c1ccccc1 | -1.04 (inactive) |
| O=C(O)c1ccccc1C(=O)Nc1ccc(S(=O)(=O)Nc2nccs2)cc1 | 0.52 (inactive) |
| CCCCCCCCNC(C)C(O)c1ccc(SC(C)C)cc1 (stereo not drawn) | -2.11 |
| CN(C)CCOC(=O)C(c1ccccc1)C1(O)CCCC1 (stereo not drawn) | 0.757 (inactive) |
| COc1ccc(C(=O)c2ccccc2O)c(O)c1 | 0.849 (inactive) |
| CN1CCC(OC(c2ccccc2)c2ccccc2)CC1 | 0.35 (inactive) |
| Cc1cc(-c2ccccc2)nnc1NCCN1CCOCC1 | 0.442 (inactive) |
| CCN(CC)CCOC(=O)C(c1ccccc1)C1CCCCC1 (stereo not drawn) | -2.21 (inactive) |
| CCC(=O)c1c(O)cc(O)cc1O | -0.229 (inactive) |
| NC(=O)NC1NC(=O)NC1=O (stereo not drawn) | -0.771 (inactive) |

| SMILES | z-score |
| --- | --- |
| CC1CCc2cc(F)cc3c(=O)c(C(=O)O)cn1c23 (stereo not drawn) | -0.14 (inactive) and 1.18 (inactive) |
| CCCCN(CCCC)CCCOC(=O)c1ccc(N)cc1 | 0.278 (inactive) |
| Cn1c([N+](=O)[O-])cnc1COC(N)=O | -0.153 (inactive) and -0.082 (inactive) |
| C[N+]12CCC(CC1)C(OC(=O)C(O)(c1ccccc1)c1ccccc1)C2 (stereo not drawn) | 0.605 (inactive) |
| O=C1c2c(O)cccc2Cc2cccc(O)c21 | 0.308 (inactive) |
| CCN(CC)CCNc1ccc(CO)c2sc3ccccc3c(=O)c12 | 4.63 (active) |
| O=C(O)CCC(=O)c1ccc(-c2ccccc2)cc1 | 0.38 (inactive) and 0.679 (inactive) |
| COc1cccc(OC)c1C(=O)N[C@@H]1C(=O)N2[C@@H]1SC(C)(C)[C@@H]2C(=O)O | -0.625 (inactive) |
| O=C(O)CCNC(=O)c1ccccc1 | -0.217 (inactive) |
| CCN1CCCC(OC(=O)C(c2ccccc2)c2ccccc2)C1 (stereo not drawn) | 0.463 (inactive) |
| CCCCC(CC)CN1CN(CC(CC)CCCC)CC(C)(N)C1 (stereo not drawn) | -1.45 (inactive) |
| CCN(CCCc1ccccc1)CCCc1ccccc1 | -0.31 (inactive) and -0.215 (inactive) |
| CC1(C)OC(=O)NC1=O | -0.0486 (inactive) |
| Nc1ccc(S(=O)(=O)NC(=O)c2ccccc2)cc1 | -0.2 (inactive) |
| CCCCOc1ccc(C(=O)CCN2CCCCC2)cc1 | -0.438 (inactive) and 1.08 (inactive) |
| COc1cc(NS(=O)(=O)c2ccc(N)cc2)ncn1 | 0.538 (inactive) |
| NC(N)=NS(=O)(=O)c1ccc(N)cc1 | -0.23 (inactive) and -0.511 (inactive) |
| Cc1cc(CC(=O)O)n(C)c1C(=O)c1ccc(Cl)cc1 | -0.685 (inactive) |
| C[C@H](N)[C@H](O)c1cccc(O)c1 | 0.835 (inactive) |

Same assay, conditions: Rieske KO mouse fibroblast survival, low glucose, CellTiter-Glo 72 h

| SMILES | z-score |
| --- | --- |
| CN1CCC(=C2c3ccccc3Sc3ccccc32)CC1 | 0.395 |
| Cc1ccsc1/C=C/C1=NCCCN1C | 0.242 |
| Cc1ccccc1OCC(O)CO (stereo not drawn) | -0.218 |
| O=c1ccc2ccccc2o1 | -0.22 |
| CC(=O)OC/C=C(C)/C=C/C=C(C)/C=C/C1=C(C)CCCC1(C)C | -0.15 |
| CCn1cc(C(=O)O)c(=O)c2cnc(N3CCCC3)nc21 | -0.983 |
| Cc1c(NC(C)C)c(=O)n(-c2ccccc2)n1C | -0.708 |
| NS(=O)(=O)c1cc2c(cc1Cl)NC(CSCc1ccccc1)=NS2(=O)=O | -0.312 |
| Cc1ccc(C(=O)c2ccc(CC(=O)O)n2C)cc1 | 0.161 and -0.684 |
| CCOc1ccc(NC(C)=O)cc1 | -0.108 and 0.061 |
| OC(CCN1CCCCC1)(c1ccccc1)c1ccccc1 | -0.829 |
| O=C(O)c1ccccc1C(=O)Nc1ccc(S(=O)(=O)Nc2nccs2)cc1 | 0.0843 |
| CCCCCCCCNC(C)C(O)c1ccc(SC(C)C)cc1 (stereo not drawn) | 11.2 |
| CN(C)CCOC(=O)C(c1ccccc1)C1(O)CCCC1 (stereo not drawn) | 0.693 |
| COc1ccc(C(=O)c2ccccc2O)c(O)c1 | -0.0959 |
| CN1CCC(OC(c2ccccc2)c2ccccc2)CC1 | 0.809 |
| Cc1cc(-c2ccccc2)nnc1NCCN1CCOCC1 | 0.39 |
| CCN(CC)CCOC(=O)C(c1ccccc1)C1CCCCC1 (stereo not drawn) | 0.0498 |
| CCC(=O)c1c(O)cc(O)cc1O | -0.146 |
| NC(=O)NC1NC(=O)NC1=O (stereo not drawn) | 0.175 |

| SMILES | z-score |
| --- | --- |
| CC1CCc2cc(F)cc3c(=O)c(C(=O)O)cn1c23 (stereo not drawn) | -0.162 and -0.0831 |
| CCCCN(CCCC)CCCOC(=O)c1ccc(N)cc1 | -0.637 |
| Cn1c([N+](=O)[O-])cnc1COC(N)=O | -0.129 and 0.703 |
| C[N+]12CCC(CC1)C(OC(=O)C(O)(c1ccccc1)c1ccccc1)C2 (stereo not drawn) | -0.405 |
| O=C1c2c(O)cccc2Cc2cccc(O)c21 | 0.465 |
| CCN(CC)CCNc1ccc(CO)c2sc3ccccc3c(=O)c12 | 0.873 |
| O=C(O)CCC(=O)c1ccc(-c2ccccc2)cc1 | 0.124 and 0.414 |
| COc1cccc(OC)c1C(=O)N[C@@H]1C(=O)N2[C@@H]1SC(C)(C)[C@@H]2C(=O)O | -0.275 |
| O=C(O)CCNC(=O)c1ccccc1 | -0.148 |
| CCN1CCCC(OC(=O)C(c2ccccc2)c2ccccc2)C1 (stereo not drawn) | -0.154 |
| CCCCC(CC)CN1CN(CC(CC)CCCC)CC(C)(N)C1 (stereo not drawn) | -0.231 |
| CCN(CCCc1ccccc1)CCCc1ccccc1 | -0.176 and -0.103 |
| CC1(C)OC(=O)NC1=O | -0.442 |
| Nc1ccc(S(=O)(=O)NC(=O)c2ccccc2)cc1 | -0.379 |
| CCCCOc1ccc(C(=O)CCN2CCCCC2)cc1 | 0.0294 and 0.0562 |
| COc1cc(NS(=O)(=O)c2ccc(N)cc2)ncn1 | 0.095 |
| NC(N)=NS(=O)(=O)c1ccc(N)cc1 | -0.172 and -0.306 |
| Cc1cc(CC(=O)O)n(C)c1C(=O)c1ccc(Cl)cc1 | -0.331 |
| C[C@H](N)[C@H](O)c1cccc(O)c1 | 0.306 |
